For some assays here: Results with a measured potency or affinity are listed apart.

Holding throughout (design): scale not given: direction of the effect not stated beside the values
Assay [1] addresses Protein translocase subunit SecA (Escherichia coli (strain K12)) (UniProt P10408). Briefly: Assay to Identify E. coli SecA ATPase Inhibitors. It is filed as functional. Conditions: 30 µM.
Assay [2] has as its target T1, Ubiquitin-activating enzyme e1, putative (Leishmania donovani (strain BPK282A1)) (UniProt E9BSI1).
T1 sequence (whole entry): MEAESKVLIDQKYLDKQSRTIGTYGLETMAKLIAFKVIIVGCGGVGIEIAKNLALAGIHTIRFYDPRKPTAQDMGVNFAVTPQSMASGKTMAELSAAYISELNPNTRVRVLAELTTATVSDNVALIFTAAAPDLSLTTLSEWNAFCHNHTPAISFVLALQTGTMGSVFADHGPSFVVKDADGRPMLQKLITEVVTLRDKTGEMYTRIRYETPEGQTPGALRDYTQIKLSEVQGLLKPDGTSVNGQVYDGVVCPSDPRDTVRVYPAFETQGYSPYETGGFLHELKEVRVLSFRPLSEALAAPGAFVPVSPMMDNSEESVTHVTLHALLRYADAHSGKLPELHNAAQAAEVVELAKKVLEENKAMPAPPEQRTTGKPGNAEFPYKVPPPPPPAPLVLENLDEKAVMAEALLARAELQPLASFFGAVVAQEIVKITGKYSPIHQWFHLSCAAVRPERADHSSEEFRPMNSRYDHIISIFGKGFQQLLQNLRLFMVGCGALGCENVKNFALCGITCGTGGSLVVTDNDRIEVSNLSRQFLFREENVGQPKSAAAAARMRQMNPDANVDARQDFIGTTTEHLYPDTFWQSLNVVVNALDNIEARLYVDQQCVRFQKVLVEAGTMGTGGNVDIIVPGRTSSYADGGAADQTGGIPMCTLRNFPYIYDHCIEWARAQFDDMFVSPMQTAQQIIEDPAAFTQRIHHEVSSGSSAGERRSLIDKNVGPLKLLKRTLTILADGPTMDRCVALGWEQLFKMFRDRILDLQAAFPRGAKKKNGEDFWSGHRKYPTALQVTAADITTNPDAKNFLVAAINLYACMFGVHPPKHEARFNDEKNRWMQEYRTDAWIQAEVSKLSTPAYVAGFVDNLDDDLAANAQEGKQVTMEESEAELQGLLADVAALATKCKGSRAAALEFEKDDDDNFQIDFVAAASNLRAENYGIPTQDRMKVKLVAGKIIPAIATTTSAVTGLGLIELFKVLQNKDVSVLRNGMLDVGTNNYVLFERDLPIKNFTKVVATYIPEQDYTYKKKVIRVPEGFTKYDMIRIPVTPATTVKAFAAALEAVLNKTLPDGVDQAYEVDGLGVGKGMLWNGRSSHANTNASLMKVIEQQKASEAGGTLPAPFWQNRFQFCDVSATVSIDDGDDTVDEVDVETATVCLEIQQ
Briefly: Leishmania donovani Ubiquitin Activating Enzyme (LdE1). Format: functional. Conditions: 30 µM.

Assay [3] has as its target AMP-activated protein kinase, AMPK (Homo sapiens) (UniProt P54646+O43741+P54619+Q9UGJ0+Q9Y478+Q13131+Q9UGI9). The experiment in a line: AMP-dependent Kinase enzyme assay. An in vitro enzyme assay that detects ADP turnover that is directly proportional to AMPK activity. This uses naive AMPK that is activated during the assay with MK-8722. It is filed as functional. Conditions: 30 µM.

Assay [4] deals with Sialic acid-binding Ig-like lectin 9 (Homo sapiens) (UniProt Q9Y336). Briefly: Hs-Siglec9 ALPHAscreen SOP 20170721. Conditions: 10 µM. For orientation: In Alpha technology, singlet oxygen from a donor bead excites a nearby acceptor bead.
Another assay deals with Trypanosoma cruzi. The experiment in a line: Trypanosoma cruzi phosphomannomutase and mannose-1-phosphate guanylyltransferase assay. It is filed as functional. The note with it: 10 µM.
Assay [5] addresses T2, Arginase-2, mitochondrial (Homo sapiens) (UniProt P78540).
T2 sequence (whole entry): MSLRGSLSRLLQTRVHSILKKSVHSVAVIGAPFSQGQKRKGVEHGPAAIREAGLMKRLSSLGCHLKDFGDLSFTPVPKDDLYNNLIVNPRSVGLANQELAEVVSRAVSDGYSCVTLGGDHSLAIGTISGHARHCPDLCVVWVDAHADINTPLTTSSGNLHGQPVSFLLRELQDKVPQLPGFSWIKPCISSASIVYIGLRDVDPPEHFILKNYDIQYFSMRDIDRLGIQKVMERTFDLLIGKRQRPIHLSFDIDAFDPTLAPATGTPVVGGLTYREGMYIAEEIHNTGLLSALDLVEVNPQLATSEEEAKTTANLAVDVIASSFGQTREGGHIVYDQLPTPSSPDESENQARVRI
Briefly: in vitro enzyme assay to detect the production of urea directly proportional to the activity of Arginase II. Further: in the data most compounds retested in dose-response had high values. Format: functional. Conditions: 33.3 µM.

For assay [6], the target named is T3, Proteasome subunit beta (Trypanosoma cruzi) (UniProt O96673).
T3 sequence (whole entry): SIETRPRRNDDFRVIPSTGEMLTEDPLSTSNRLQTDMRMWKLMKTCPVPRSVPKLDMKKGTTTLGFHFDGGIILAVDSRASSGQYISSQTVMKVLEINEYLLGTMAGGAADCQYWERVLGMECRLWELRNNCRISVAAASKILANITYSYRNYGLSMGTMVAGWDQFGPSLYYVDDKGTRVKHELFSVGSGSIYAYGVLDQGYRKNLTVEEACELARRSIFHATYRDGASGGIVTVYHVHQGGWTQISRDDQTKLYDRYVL
Briefly: Trypanosoma cruzi proteasome chymotrypsin-like activity (TcProtChymo) assay. Further: in the data most compounds retested in dose-response had high values. It is filed as functional. Conditions: 9.37 µM.

The species entered for the next assay is Homo sapiens. The experiment in a line: To identify inhibition of the IFN signalling (Jak-Stat) pathway via expression of an eGFP reporter gene under the control of an IFN-stimulated response element (ISRE) containing MxA promoter. It is filed as functional. The note with it: 30 µM.
For assay [7], the target named is T4, Tyrosyl-tRNA synthetase, putative (Trypanosoma cruzi (strain CL Brener)) (UniProt Q4DSP6).
T4 sequence (whole entry): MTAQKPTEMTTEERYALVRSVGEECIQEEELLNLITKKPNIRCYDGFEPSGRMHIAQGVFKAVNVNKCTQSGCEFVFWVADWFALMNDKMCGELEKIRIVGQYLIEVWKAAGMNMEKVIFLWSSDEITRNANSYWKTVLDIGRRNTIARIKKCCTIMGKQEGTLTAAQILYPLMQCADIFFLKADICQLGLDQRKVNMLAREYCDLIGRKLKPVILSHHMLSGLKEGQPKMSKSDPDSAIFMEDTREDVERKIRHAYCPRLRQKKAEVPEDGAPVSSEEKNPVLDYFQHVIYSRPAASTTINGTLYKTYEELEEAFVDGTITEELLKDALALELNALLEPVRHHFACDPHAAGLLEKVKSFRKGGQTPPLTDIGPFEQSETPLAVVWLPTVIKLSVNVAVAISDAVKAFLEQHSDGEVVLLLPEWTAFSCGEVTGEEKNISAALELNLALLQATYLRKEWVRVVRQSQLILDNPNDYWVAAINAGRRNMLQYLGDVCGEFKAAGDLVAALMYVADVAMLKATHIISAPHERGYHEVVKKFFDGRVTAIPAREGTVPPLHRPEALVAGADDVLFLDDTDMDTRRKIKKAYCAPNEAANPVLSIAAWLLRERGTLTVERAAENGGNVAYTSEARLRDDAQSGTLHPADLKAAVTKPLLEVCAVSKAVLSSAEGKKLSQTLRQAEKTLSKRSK
Briefly: Trypanosoma cruzi tyrosyl tRNA synthetase (TcYRS) _High Tyrosine SOP. Further: in the data most compounds retested in dose-response had high values. It is filed as functional. Conditions: 30 µM.

Assay [8] concerns the target T4, Tyrosyl-tRNA synthetase, putative (Trypanosoma cruzi (strain CL Brener)). Briefly: Trypanosoma cruzi tyrosyl tRNA synthetase (TcYRS) SOP. It is filed as functional. The note with it: 30 µM.
The target of assay [9] is Chromo domain-containing protein 1 (Saccharomyces cerevisiae (strain ATCC 204508 / S288c) (Baker's yeast)) (UniProt P32657). Briefly: ScCHD-1 Enzyme Inhibition Assay. Further: in the data most compounds retested in dose-response had high values. Format: functional. The note with it: 30 µM.
Chain of Chromo domain-containing protein 1 (Saccharomyces cerevisiae (strain ATCC 204508 / S288c) (Baker's yeast)) (P32657 whole entry, the tested form may be a part): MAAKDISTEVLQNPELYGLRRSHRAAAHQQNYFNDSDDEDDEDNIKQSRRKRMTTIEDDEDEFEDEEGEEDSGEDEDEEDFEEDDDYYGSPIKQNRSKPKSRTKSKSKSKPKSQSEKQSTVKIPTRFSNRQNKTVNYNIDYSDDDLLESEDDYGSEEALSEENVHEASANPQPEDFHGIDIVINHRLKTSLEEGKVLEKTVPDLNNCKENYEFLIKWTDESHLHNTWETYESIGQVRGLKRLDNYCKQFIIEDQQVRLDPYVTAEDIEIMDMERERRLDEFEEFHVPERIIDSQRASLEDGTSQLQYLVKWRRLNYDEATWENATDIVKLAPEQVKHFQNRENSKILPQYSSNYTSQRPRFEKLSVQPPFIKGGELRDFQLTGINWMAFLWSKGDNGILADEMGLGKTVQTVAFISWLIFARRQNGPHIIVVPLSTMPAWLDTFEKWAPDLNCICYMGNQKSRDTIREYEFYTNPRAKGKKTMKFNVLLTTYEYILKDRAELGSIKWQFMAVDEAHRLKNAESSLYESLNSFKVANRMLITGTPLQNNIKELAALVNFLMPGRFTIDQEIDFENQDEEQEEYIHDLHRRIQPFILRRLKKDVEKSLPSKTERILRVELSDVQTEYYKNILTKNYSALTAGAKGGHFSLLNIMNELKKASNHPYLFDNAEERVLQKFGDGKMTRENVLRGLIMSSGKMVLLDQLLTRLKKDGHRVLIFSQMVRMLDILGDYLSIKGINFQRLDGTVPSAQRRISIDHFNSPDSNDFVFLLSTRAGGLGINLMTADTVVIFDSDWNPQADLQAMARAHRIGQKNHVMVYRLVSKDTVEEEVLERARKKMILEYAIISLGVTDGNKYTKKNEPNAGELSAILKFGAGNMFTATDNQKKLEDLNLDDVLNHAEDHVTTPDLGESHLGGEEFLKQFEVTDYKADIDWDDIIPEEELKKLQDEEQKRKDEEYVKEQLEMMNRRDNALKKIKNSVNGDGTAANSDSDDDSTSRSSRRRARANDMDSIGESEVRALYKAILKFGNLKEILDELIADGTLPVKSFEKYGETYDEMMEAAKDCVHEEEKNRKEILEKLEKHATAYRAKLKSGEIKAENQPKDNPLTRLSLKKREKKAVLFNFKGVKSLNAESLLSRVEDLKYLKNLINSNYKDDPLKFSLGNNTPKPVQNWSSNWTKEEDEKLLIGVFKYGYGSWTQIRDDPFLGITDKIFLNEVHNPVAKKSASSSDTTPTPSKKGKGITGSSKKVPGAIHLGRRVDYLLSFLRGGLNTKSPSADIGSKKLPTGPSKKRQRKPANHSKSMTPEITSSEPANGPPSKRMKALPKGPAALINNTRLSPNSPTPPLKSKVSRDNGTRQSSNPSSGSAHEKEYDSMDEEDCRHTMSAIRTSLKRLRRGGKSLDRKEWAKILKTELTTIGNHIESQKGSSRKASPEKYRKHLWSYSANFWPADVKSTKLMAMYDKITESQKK

Chain of Sialic acid-binding Ig-like lectin 9 (Homo sapiens) (Q9Y336 whole entry): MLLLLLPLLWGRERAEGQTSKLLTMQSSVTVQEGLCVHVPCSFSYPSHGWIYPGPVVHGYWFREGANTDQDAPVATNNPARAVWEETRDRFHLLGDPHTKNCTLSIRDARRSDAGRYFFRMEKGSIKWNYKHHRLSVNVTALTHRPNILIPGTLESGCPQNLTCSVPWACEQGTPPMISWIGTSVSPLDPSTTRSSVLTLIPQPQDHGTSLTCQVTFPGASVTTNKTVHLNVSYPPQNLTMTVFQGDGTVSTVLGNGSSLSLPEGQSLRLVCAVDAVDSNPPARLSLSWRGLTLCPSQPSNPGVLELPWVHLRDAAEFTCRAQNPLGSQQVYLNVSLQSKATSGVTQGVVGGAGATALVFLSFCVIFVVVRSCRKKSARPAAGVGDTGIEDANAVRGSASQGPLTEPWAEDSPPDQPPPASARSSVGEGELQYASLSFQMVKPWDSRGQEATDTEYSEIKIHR
Chain of Protein translocase subunit SecA (Escherichia coli (strain K12)) (P10408 whole entry): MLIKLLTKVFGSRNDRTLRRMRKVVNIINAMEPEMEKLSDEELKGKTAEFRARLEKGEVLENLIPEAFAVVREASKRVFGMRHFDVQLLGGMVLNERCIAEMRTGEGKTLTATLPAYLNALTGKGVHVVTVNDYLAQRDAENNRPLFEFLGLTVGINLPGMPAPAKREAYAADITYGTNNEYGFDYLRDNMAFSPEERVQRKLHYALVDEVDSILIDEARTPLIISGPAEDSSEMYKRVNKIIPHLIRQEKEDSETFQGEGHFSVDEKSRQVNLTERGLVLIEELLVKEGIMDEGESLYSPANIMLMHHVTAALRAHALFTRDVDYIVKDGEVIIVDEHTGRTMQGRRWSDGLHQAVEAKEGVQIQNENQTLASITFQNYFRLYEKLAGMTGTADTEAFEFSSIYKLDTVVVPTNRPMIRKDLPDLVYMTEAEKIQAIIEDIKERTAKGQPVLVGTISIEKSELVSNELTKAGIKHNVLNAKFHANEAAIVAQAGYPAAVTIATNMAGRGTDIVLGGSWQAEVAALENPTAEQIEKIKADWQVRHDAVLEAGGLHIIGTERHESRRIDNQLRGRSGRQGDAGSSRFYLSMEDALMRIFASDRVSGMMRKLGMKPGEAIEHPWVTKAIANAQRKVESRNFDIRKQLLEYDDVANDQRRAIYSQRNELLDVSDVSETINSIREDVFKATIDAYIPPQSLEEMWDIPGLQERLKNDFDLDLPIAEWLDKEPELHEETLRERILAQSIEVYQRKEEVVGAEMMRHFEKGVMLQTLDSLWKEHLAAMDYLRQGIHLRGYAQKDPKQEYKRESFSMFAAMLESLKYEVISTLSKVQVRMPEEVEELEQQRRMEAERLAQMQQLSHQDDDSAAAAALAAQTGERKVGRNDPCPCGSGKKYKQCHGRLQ

For `Cc1nc(C)n(CC2CN(c3ncccn3)Cc3nccn3C2)n1` (stereo not given), the Percent Effect in assay [1] was -6.81%; in assay [2] it was 8.11%; in [3], -2.43%; in assay [4] it was 1.67%; with Trypanosoma cruzi it was -3.42%; in assay [5], -2.73%. For the same molecule, the Percent Effect is 6.44% in [6]; 2.81% in the assay listed under Homo sapiens; 2.15% in [7]; 11.1% in [8]; -2.96% in assay [9].
As to `Cc1cc(S(=O)(=O)NCc2cccc(C(=O)N3CCCC3)c2)c(C)s1`, the Percent Effect in [1] was -4.9%; in assay [2] it was 13%; in [3] it was -3.16%; in [4], -6.78%; in the assay on Trypanosoma cruzi it was 4.21%; in assay [5] it was -1.9%. Further, the Percent Effect in [6] was 10.1%; in the assay listed under Homo sapiens, 15.2%; in assay [7], 5.71%; in [8], 21.2%; in assay [9], -17.7%.
With `Cc1nc(COC[C@@H]2CC[C@H]3[C@H](CCN3S(C)(=O)=O)O2)cs1`, the Percent Effect in assay [1] is 1.19%; in [2] it was 8.11%; in assay [3] it was -0.571%; in [4] it was -10.8%; in the assay on Trypanosoma cruzi, -6.94%; in assay [5], 7.96%. In addition, the Percent Effect in [6] was 23.4%; in the assay filed under Homo sapiens, 8.05%; in assay [7] it was 6.49%; in assay [8], 10.3%; in assay [9], 0.52%.
Take `Cn1cnc(S(=O)(=O)NCCN2CCCCCC2=O)c1Cl`: the Percent Effect in assay [1] was -8.78%; in assay [2], 5.41%; in [3], -41.8%; in assay [4], 6.15%; with Trypanosoma cruzi, -3.87%; in assay [5], -0.802%. Also, the Percent Effect in assay [6] was 0.721%; in the assay listed under Homo sapiens, 17.8%; in assay [7], -0.493%; in [8] it was -6.17%; in [9], -8.21%.
Consider `Cn1cc(C2CCCN2CCCc2nc(-c3cccs3)no2)cn1` (stereo not given), for which the Percent Effect in assay [1] was -0.777%; in [2], -32.4%; in assay [3], -4.52%; in assay [4], -1.6%; in the assay with Trypanosoma cruzi, -3.87%; in assay [5], -6.41%. For the same molecule, the Percent Effect in assay [6] was 7.03%; in the assay listed under Homo sapiens, 18.4%; in assay [7], 4.43%; in [8] it was -6.17%; in [9], 0.396%.
On to `Cn1cc(CN2CC[C@@H]3O[C@H](C(=O)N4CCOCC4)C[C@@H]32)cn1`, for which the Percent Effect in [1] was 1.91%; in assay [2], -2.7%; in assay [3], 0.801%; in assay [4], -2.48%; with Trypanosoma cruzi, -3.91%; in assay [5], 2.5%. Also, the Percent Effect in [6] is -0.0845%; in the assay listed under Homo sapiens it was -20.5%; in [7], -46.5%; in assay [8] it was -3.66%; in assay [9] it was 4.62%.
`CSc1ccc(NC(=O)Nc2ccc3c(c2)N(S(C)(=O)=O)CC3)cc1`: the Percent Effect in assay [1] was -1.27%; in assay [2] it was -23.4%; in assay [3], -4.52%; in [4] it was 3.62%; with Trypanosoma cruzi, 3.06%; in assay [5], -93.5%. Further, the Percent Effect was 27.9% in assay [6]; 30.8% in the assay filed under Homo sapiens; -6.35% in [7]; -14.1% in assay [8]; -6.55% in assay [9].
Consider `O=C(c1cnc(-c2cccs2)s1)N1CCCC(n2cccn2)C1` (stereo not given), for which the Percent Effect was -4.52% in assay [1]; 13.5% in assay [2]; 1.78% in assay [3]; 1.67% in assay [4]; -1.6% in the assay on Trypanosoma cruzi; -2% in assay [5]. For the same molecule, the Percent Effect in [6] is 3.24%; in the assay listed under Homo sapiens it was 13.5%; in assay [7], 5.42%; in assay [8], 11.1%; in [9], -8.6%.
With `COc1ccc(C(=O)N2Cc3c(Cn4ccnc4)nn(C)c3C2)cc1`, the Percent Effect in assay [1] is -2.78%; in assay [2] it was 8%; in assay [3], 5.76%; in [4] it was -5.42%; in the assay on Trypanosoma cruzi, 3.15%; in [5], -1.63%. Further, the Percent Effect was 12.1% in [6]; 7.14% in the assay filed under Homo sapiens; 5.32% in assay [7]; 11.5% in assay [8]; -3.95% in assay [9].
As to `O=C(c1cccn1Cc1cccs1)N1CCN(C2CC2)CC1`, the Percent Effect in assay [1] is -4.51%; in assay [2], 0%; in assay [3] it was 3.71%; in assay [4], 11%; in the assay with Trypanosoma cruzi it was 8.05%; in assay [5] it was 0%. Besides, the Percent Effect in [6] was 11.3%; in the assay filed under Homo sapiens, -0.305%; in assay [7], 6.8%; in assay [8], 14.6%; in assay [9] it was -8.6%.

Values taken from ChEMBL document CHEMBL3988442, “University of Dundee, Small-Polar-MMV Screening Library” (2021).
